In the assay the target is AT4G31550 (Arabidopsis thaliana, UniProt Q9SV15 228-325). In words: DPI-ELISA; DPI-ELISA, streptavidin 384-well plate, 1-2 pmol biotinylated dsDNA per well, crude native E. coli extract, anti-His detection; buffer as in Brand et al. [46],; high values mean tight binding. Conditions: tags: C-terminal His (pET-DEST42); label: 5' biotin on forward strand; dsDNA, one strand shown.
Sequence of AT4G31550 (Q9SV15 228-325): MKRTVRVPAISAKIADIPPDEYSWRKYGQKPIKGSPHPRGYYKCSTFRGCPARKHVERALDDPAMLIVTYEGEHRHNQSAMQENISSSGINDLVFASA
Turning to AAAAAATAGTGTGATTGGTATCCAGTAAAA, the binding signal worked out at 0.645 ± 0.0495 absorbance.
To AAAAAACCCCAGATTTCCAGCAGTTCAAAA belongs 0.945 ± 0.629 absorbance.
In the case of AAAAAATTTGTACTTTAAGTTTACATAAAA, the binding signal came out at 0.56 ± 0.0849 absorbance.
Sequence AAAAAAATGGTGCCGCTGAGCAAATTAAAA gave a binding signal of 0.555 ± 0.12 absorbance.
In the case of AAAAAACTCGCGCTTGCATCTGTGCGAAAA it was 0.555 ± 0.0636 absorbance; in that of AAAAAATTTGCTCTTTTGGTTTTCACAAAA, 0.64 ± 0.0707 absorbance; in that of AAAAAACGGAAGATCGTGACTGCTAGAAAA, 0.715 ± 0.0354 absorbance.
AAAAAAGTACGGATGCCCGCGCGTATAAAA yielded a binding signal of 0.735 ± 0.205 absorbance.
With AAAAAAACTTCTGTCCCTGTTCCCGTAAAA, the binding signal was found to be 0.55 ± 0.127 absorbance.
To AAAAAAGGGCCCACTATCGACGTCAAAA belongs 0.605 ± 0.134 absorbance; to AAAAAAGGCCTTCGCTCGTGTTTACGAAAA, 0.4 ± 0.0424 absorbance; to AAAAAAACGCTATATATTGGTGCTAGAAAA, 0.695 ± 0.134 absorbance.
As for AAAAAACCTCTTGTCTCTGCTCTCCCAAAA, the binding signal amounted to 0.575 ± 0.106 absorbance.
To AAAAAACCGAGTGTTGCCAGTTGCAGAAAA belongs 0.655 ± 0.0919 absorbance; to AAAAAATATCTGATCCAATTTAGGTCAAAA, 1.5 ± 0.0212 absorbance.
As to AAAAAAGCGCGAATTCTAGAACTATAAAAA, the binding signal stood at 0.57 ± 0.113 absorbance.
AAAAAATCGGGGATCCGGGCGGTTGCAAAA came in with a binding signal of 0.665 ± 0.12 absorbance.
To AAAAAAGACACTCTAATTCCGTAGGCAAAA belongs 0.405 ± 0.0495 absorbance; to AAAAAACTGACCGTCAGCGCCCACGCAAAA, 1.45 ± 0.424 absorbance; to AAAAAATCCTGTTTGCGTTTGATTTTAAAA, 0.51 ± 0.099 absorbance.
AAAAAAGTTTCCTACTTGTGTCTGTGAAAA had a binding signal of 0.53 ± 0.0849 absorbance.
Turning to AAAAAATTCCCAGCGTATCCGACCCGAAAA, the binding signal was 0.535 ± 0.0778 absorbance.
AAAAAAAAATCGAATTTGGACTTCCGAAAA registered a binding signal of 0.775 ± 0.0354 absorbance.
As for AAAAAATCCTTTTCTCTTTCTGTTTCAAAA, the binding signal was found to be 0.575 ± 0.12 absorbance.
In the case of AAAAAATGCTATCCGTGTCTATGCCAAAAA it was 0.54 ± 0.0707 absorbance; in that of AAAAAATCGCGTCCGTGCTCAATCCAAAAA, 0.48 ± 0.0566 absorbance; in that of AAAAAATCGTAAATGCCCATAGCCGTAAAA, 0.555 ± 0.106 absorbance.
AAAAAACTGTGTCCCCGTCCCATCTCAAAA had a binding signal of 0.525 ± 0.12 absorbance.
In the case of AAAAAATTAGACGCTACACTTACGGTAAAA it was 0.665 ± 0.106 absorbance; in that of AAAAAAGTCTAAGGACTTATAGCTGTAAAA, 1.65 ± 0.608 absorbance; in that of AAAAAAGTTCGGGGCTTGGTTTGGAAAAAA, 0.765 ± 0.205 absorbance.
In the case of AAAAAAACAGCTCGGTGCCACTGTGGAAAA it was 0.61 ± 0.0424 absorbance.
To AAAAAACTAGGTATCGGTAGGCGCCGAAAA belongs 0.6 ± 0.0849 absorbance; to AAAAAAGGCGTCTGACTGTAACTCGTAAAA, 1.43 ± 0.445 absorbance; to AAAAAATCCATTCTTCGCGTTTATCCAAAA, 0.53 ± 0.0849 absorbance.
Sequence AAAAAAAGCTTCTATAGCTCCATGGAAAA showed a binding signal of 0.515 ± 0.106 absorbance.
To AAAAAAGTCCCGCGCTAAGCTTTAAAAAAA belongs 0.615 ± 0.106 absorbance; to AAAAAATGGCTCGGGTTCCAAGGTTGAAAA, 0.645 ± 0.0919 absorbance.

For the origin of these results see PMC3795721, “Screening for Protein-DNA Interactions by Automatable DNA-Protein Interaction ELISA”.
